The text below walks through data of PubChem BioAssay.

Assay [1] relates to TRPC4 beta (transient receptor potential cation channel C4), mouse. The assay is described as follows: TRPC4 cation channel opening, retest – cell-based, Fluo4 calcium, HEK293 TRPC4beta/mu-opioid, duplicates, 10 µM, confirmation (AID 2426;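 active means fluorescence ratio normalized to control raised more than 50% in primary screen plus both repeat runs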;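 on activation: percent rise of integrated ratio over buffer wells lacking compound which define 0%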). The conditions noted are these: Fluo4 calcium fluorescence, at 10 µM; hits give high values.
The subject of assay [2] is transient receptor potential cation channel C4 beta (TRPC4), mouse. The assay is described as follows: TRPC4 cation channel opening, second retest – cell-based, second round, Fluo4, HEK293 TRPC4beta/mu-opioid, 1 µM, confirmation (AID 2461;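 active means primary screen active and over 50% activation in each of two duplicate runs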;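 on activation: 0% = wells without test compound as baseline of integrated fluorescence ratio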). Conditions: Fluo4 calcium fluorescence, at 1 µM; hits give high values.
For assay [3], the system named is TRPC4 (transient receptor potential cation channel C4 beta), mouse. The assay is described as follows: potentiation of DAMGO EC20 TRPC4 response – cell-based, second round, Fluo-4, HEK293 TRPC4beta/mu-opioid, 1 µM, confirmation (AID 2554;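 active means primary screen hit whose fluorescence ratio, in both repeats, exceeds the weak agonist control mean by 3 SD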). The conditions noted are these: DAMGO EC20, Fluo-4 calcium flux, at 1 µM; hits give high values. Background: Calcium assays in cells follow changes in intracellular calcium, usually with a dye or a luminescent sensor.

The subject of assay [4] is TRPC4 beta (transient receptor potential cation channel C4), mouse. The assay is described as follows: potentiation of DAMGO EC20 TRPC4 response – cell-based, Fluo-4, HEK293 TRPC4beta/mu-opioid, confirmation (AID 2555;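 active means primary screen hit whose calcium fluorescence ratio, in both repeats, exceeds the weak agonist control mean by 3 SD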). The conditions noted are these: DAMGO EC20, Fluo-4 calcium flux, at 10 µM; hits give high values.
For assay [5], the target named is Short transient receptor potential channel 4 (Mus musculus) (UniProt Q9QUQ5). The assay is described as follows: blockers of DAMGO-evoked TRPC4 calcium flux – cell-based, Fluo4, HEK293 TRPC4beta/mu-opioid, confirmation (AID 2636;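 active means calcium signal cut by more than 3 SD below the full-agonist control yet still positive, in both repeats and the earlier primary screen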). Conditions: at 10 µM; hits give high values.
The target is the same in assay [6]. The assay is described as follows: blockers of DAMGO-evoked TRPC4 calcium flux – cell-based, second round, Fluo4, HEK293 TRPC4beta/mu-opioid, 1 µM, confirmation (AID 2637;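 active means calcium signal ratio cut to more than 3 SD under the fully stimulated control mean yet still positive, in both repeats and the primary screen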;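 on inhibition: percent of integrated ratio relative to wells lacking test compound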). Conditions: at 1 µM; hits give high values.
Assay [7] shares this target. The assay is described as follows: potentiation of DAMGO-evoked TRPC4 calcium signal – cell-based, HEK293 TRPC4/mu-opioid, Fluo-4 calcium, EC20 DAMGO, dose response (AID 434941;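 active means earlier screen potentiator hit that boosts the TRPC4 ion channel at some dose, with a dose response; inactive means no potentiation, no dose response, or not a prior hit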;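 further: calcium entry triggered by an EC20 dose of DAMGO at the co-expressed mu-opioid receptor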).
In assay [8] the target is Short transient receptor potential channel 6 (Mus musculus) (UniProt Q61143). The assay is described as follows: TRPC6 blockade by TRPC4 inhibitor hits – cell-based, HEK293, membrane potential dye, duplicate, selectivity assay for TRPC4 inhibitor project, confirmation (AID 434948;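 active means active in primary screen and both duplicates, each dropping signal beyond three positive-control SD with fluorescence still positive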). The conditions noted are these: HEK293 TRPC6, membrane potential dye fluorescence, at 10 µM, stimulated with maximal-effect acetylcholine; hits give high values.

Assay [9] shares this target. The assay is described as follows: TRPC6 opening by TRPC4 activator hits – cell-based, HEK293, membrane potential dye, duplicate, selectivity assay for TRPC4 activator project, confirmation (AID 434950;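 active means membrane potential signal rise above negative control mean plus 3 SD in both duplicates, also active in the earlier TRPC4 screen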;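 on activation: 0% = buffer only wells and 100% = acetylcholine maximal-effect wells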). The conditions noted are these: HEK293 TRPC6, membrane potential fluorescence, at 10 µM; activation: hits give high values; outcome: activation.
Assay [10] shares this target. The assay is described as follows: positive modulators of mouse TRPC6 channel – HEK293 cells, membrane potential dye, duplicate, selectivity assay for TRPC4 potentiator project, confirmation (AID 434952;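 active means compound raising the membrane signal above positive-control mean plus 3 SD in both repeats, and a primary screen hit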). Conditions: HEK293 TRPC6, membrane potential dye fluorescence, at 10 µM, maximal acetylcholine added after compound; hits give high values.
Assay [11] addresses Short transient receptor potential channel 4 (Mus musculus) (UniProt Q9QUQ5). The assay is described as follows: calcium flux activators in TRPC4/5HT1a cells, counter-screen for TRPC4 activator project, cell-based, second counter screen, HEK293 TRPC4/5HT1a, Fluo-4 (AID 434977;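 active means calcium signal rise above buffer-control mean plus 5 SD in both duplicates, and also a hit in the primary screen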;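 on activation: plate controls were assay buffer for no effect and maximal serotonin response for full effect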). The conditions noted are these: Fluo-4 calcium flux, at 10 µM; hits give high values.
The nature of assay [12]: serotonin-gated TRPC4 signal block – cell-based, second counter screen, HEK293 TRPC4/5HT1a, Fluo-4, counter-screen for TRPC4 inhibitor project, confirmation (AID 434978;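 active means primary screen active whose calcium signal fell more than 3 SD beyond the full-serotonin control mean in both duplicate plates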;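 on outcome: serotonin given first at submaximal then at maximal dose after compound preincubation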). The conditions noted are these: Fluo-4 calcium flux, at 10 µM, serotonin added to trigger calcium flux; hits give high values.
Assay [13] has as its system TRPC4 (mouse), co-expressed with 5HT1a in HEK293. The assay is described as follows: enhancement of serotonin-evoked TRPC4 response – cell-based, second counter screen, HEK293 TRPC4/5HT1a, Fluo-4, counter-screen for TRPC4 potentiator project, confirmation (AID 434979;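 active means signal rise over 3 SD above mean of control wells given weak agonist, in both repeats and first screen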). Conditions: Fluo-4 calcium flux, at 10 µM, serotonin added at its EC20 dose; hits give high values. For orientation: The purpose of a counterscreen is to sort out artefacts and off-target activity.

Assay [14] in a line: nonspecific calcium rise without TRPC4 – cell-based, HEK293 mu-opioid receptor line, counter-screen for TRPC4 activator project, confirmation (AID 449723;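 active means hit in primary screen, with calcium signal over 5 SD above buffer well mean in both duplicates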;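 further: counter screen cells carry the mu-opioid receptor alone and lack TRPC4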). The conditions noted are these: HEK293 mu-opioid cells, Fluo-4 calcium fluorescence, at 10 µM; hits give high values.
A short description of assay [15]: nonspecific potentiation of DAMGO calcium response – cell-based, HEK293 mu-opioid receptor line, counter-screen for TRPC4 allosteric potentiator project, confirmation (AID 449724;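 active means calcium signal rise more than 3 SD above the low-dose agonist control mean, in both duplicate plates and the primary screen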;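 further: HEK293 cells carrying mu-opioid receptor only with no TRPC4 channel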). The conditions noted are these: HEK293 mu-opioid receptor cells, Fluo-4 calcium flux, at 10 µM, compound added before EC20 DAMGO stimulus; hits give high values.
The target in assay [16] is Short transient receptor potential channel 4 (Mus musculus) (UniProt Q9QUQ5). The assay is described as follows: DAMGO-gated TRPC4 membrane potential modulation – cell-based, second specificity screen, HEK293 TRPC4/mu-opioid, selectivity assay for TRPC6 inhibitor project, confirmation (AID 2776;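 active means compounds whose fluorescence signal differed from control wells by over 3 SD, either direction, in both duplicate plates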). Conditions: HEK293 TRPC4/MOR, membrane potential dye fluorescence, at 10 µM, channel activated by saturating DAMGO dose; hits give high values.

Assay [17] relates to transient receptor potential cation channel C4 (TRPC4), mouse. The assay is described as follows: membrane potential change in TRPC4 cells – cell-based, HEK293 TRPC4/mu-opioid, membrane potential dye, selectivity assay for TRPC6 inhibitor project, confirmation (AID 2777).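 Further: integrated kinetic ratio of fluorescence range over baseline.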 Conditions: membrane potential fluorescence, at 10 µM.
Assay [18] in a line: parental HEK293 depolarization signal interference – cell-based, second counter screen, counter-screen for TRPC6 inhibitor project, confirmation (AID 2779;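 active means membrane potential signal moving either way by over 3 SD of the maximum-effect control, in both duplicate plates, meaning non-specific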). Conditions: parental HEK293 membrane potential dye fluorescence; at 10 µM; maximal acetylcholine challenge after compound addition.
Assay [19] addresses Short transient receptor potential channel 6 (Mus musculus) (UniProt Q61143). The assay is described as follows: blockers of TRPC6 cation channel activity – HEK293 cells, membrane potential dye, duplicate, confirmation (AID 488960;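 active means fluorescence ratio falls more than 5 SD below the full-stimulation control mean, in both duplicate runs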;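 on inhibition: integrated fluorescence ratio of peak minus minimum over baseline after agonist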). Conditions: ACh-evoked depolarization, at 10 µM; hits give high values.
Assay [20] has as its target Short transient receptor potential channel 4 (Mus musculus) (UniProt Q9QUQ5). The assay is described as follows: block of DAMGO-driven TRPC4 calcium entry – cell-based, HEK293 TRPC4/mu-opioid, Fluo-4 calcium, dose response (AID 434942;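 active means primary screen inhibitor hit that blocks the TRPC4 channel at some tested dose, yielding a dose curve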).

For part of these data: Measured potencies and affinities stand elsewhere. This is one part of the list. Calls of active or inactive are those of the source.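 How the source made its calls, unless noted: active means rise or fall in signal beyond 3 SD of buffer-only wells in both replicate plates, either sign; inactive means the rest.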

Chain of Short transient receptor potential channel 4 (Mus musculus) (Q9QUQ5 whole entry, looked up): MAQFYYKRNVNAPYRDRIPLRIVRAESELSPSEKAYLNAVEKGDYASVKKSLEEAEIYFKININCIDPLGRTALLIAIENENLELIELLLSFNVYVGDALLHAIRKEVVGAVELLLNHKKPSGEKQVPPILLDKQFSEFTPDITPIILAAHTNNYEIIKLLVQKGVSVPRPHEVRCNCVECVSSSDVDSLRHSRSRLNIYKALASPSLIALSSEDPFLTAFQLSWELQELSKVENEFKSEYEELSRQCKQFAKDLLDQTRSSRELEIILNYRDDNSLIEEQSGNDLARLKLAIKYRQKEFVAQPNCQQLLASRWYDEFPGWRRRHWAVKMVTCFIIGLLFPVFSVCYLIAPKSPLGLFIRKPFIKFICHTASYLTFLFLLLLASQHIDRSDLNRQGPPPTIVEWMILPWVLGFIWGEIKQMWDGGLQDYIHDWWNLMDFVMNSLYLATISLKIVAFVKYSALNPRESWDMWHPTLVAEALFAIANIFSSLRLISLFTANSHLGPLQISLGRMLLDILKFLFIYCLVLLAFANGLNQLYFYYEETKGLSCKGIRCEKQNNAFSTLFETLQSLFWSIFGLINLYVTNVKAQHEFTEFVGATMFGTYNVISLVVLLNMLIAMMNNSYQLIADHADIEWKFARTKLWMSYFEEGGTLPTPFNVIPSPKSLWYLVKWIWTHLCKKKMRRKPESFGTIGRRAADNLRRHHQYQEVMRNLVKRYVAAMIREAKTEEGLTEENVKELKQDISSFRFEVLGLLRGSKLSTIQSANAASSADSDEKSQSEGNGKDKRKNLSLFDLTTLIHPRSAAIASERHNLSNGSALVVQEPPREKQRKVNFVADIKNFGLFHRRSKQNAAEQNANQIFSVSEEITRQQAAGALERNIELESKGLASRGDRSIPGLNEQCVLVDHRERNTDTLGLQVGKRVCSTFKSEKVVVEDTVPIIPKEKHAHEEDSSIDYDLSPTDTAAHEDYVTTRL
Chain of Short transient receptor potential channel 6 (Mus musculus) (Q61143 whole entry, looked up): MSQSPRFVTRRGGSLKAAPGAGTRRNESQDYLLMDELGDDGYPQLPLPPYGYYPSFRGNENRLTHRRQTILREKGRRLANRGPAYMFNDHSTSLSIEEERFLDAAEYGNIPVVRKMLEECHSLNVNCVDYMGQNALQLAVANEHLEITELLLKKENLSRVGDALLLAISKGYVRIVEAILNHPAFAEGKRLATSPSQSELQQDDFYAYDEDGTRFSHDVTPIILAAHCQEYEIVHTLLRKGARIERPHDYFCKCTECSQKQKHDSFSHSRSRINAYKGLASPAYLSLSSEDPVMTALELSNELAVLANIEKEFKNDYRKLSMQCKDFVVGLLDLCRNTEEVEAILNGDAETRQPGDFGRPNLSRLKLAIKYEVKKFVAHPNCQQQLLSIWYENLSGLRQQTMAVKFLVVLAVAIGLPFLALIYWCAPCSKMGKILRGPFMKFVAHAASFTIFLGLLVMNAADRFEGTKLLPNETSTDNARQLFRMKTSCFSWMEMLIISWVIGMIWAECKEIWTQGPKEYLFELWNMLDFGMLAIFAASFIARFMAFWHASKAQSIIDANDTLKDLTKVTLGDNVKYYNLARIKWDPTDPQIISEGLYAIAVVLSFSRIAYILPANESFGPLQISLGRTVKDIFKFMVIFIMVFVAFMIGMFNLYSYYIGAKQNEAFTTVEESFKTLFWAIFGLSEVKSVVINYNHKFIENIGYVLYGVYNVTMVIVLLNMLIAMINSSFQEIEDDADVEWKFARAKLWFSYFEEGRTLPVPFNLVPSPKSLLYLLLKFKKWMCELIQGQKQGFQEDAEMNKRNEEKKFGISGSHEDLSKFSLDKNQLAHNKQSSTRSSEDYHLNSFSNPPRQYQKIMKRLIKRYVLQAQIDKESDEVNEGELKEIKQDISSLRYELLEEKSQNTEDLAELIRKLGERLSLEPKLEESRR

With `O=C(N/N=C/c1cccnc1)c1ccccc1OCc1ccc(Cl)cc1`, the outcome in assay [1], in assay [2], in assay [3], in assay [4], in [7] and in assay [8] was inactive. Further, the compound was classed as inactive in assay [9], in assay [10], in assay [11], in [13], in [14] and in [15]. Further, the inhibition is 98% (active) in assay [5], 48% (active) in assay [6] and 42.7% (active) in assay [12].
As for `O=C(NNS(=O)(=O)c1ccc(Cl)cc1)C1CCN(Cc2ccccc2)CC1`, the compound was called inactive in assay [16] and in assay [17]. The signal change vs control in assay [18] is -4% (active). In addition, in assay [19], the inhibition was 77.8% (active).
`Cc1cc(OCCNCCO)cc(C)c1Cl`: the activation in assay [1] was 122% (active); in assay [2], 65% (active); in [9], 37% (active); in [11], 35.3% (active). The potentiation is 20% (active) in assay [3], 19% (active) in assay [4] and 24.3% (active) in [13]. Besides, the outcome in assay [5], in assay [6], in [20], in assay [8], in [10] and in [12] was inactive. Besides, the result in [14] and in assay [15] was inactive.
Take `O=C(CCN1CCN(Cc2ccccc2)CC1)Nc1nccs1`: the potentiation is 19% (active) in assay [3], 11% (active) in assay [4] and 17% (active) in [13].
With `CC(C)(C)NCc1cc(Br)ccc1OC1CCCC1`, the inhibition in assay [16] was 36% (active); in assay [19] it was 123% (active). The activity change, negative = inhibition in [17] is 74.6% (active). The signal change vs control in assay [18] was 5% (active).
As for `CCCCc1cc(O)c(CCCC)c(O)c1`, the activation in assay [1] was 63% (active); in assay [11], 44.6% (active); in assay [14], 34.5% (active). The outcome in assay [2], in assay [3], in assay [5], in [6], in assay [20] and in [8] was inactive. The result in assay [9], in assay [10], in assay [12], in assay [13] and in assay [15] was inactive. Moreover, the potentiation in assay [4] was 14% (active).
As to `Cc1cc(Nc2ccc(N3CCOCC3)cc2)c2cccc(C)c2n1`, the inhibition in [16] was 59% (active). Besides, the activity change, negative = inhibition in [17] is -24.1% (active). In assay [18], the signal change vs control was 26.5% (active). Besides, the call in assay [19] was inactive.
On to `COc1ccc(CC(=O)Nc2sc(Cc3ccccc3)c(C)c2C(N)=O)cc1`, for which the result in assay [16], in [17], in [18] and in [19] was inactive.
Turning to `CC1CC(C)CN(C/C=C/c2ccccc2[N+](=O)[O-])C1` (centres undefined), the compound was classed as inactive in assay [16] and in [19]. Also, in assay [17], the activity change, negative = inhibition is 4.24% (active). Also, the signal change vs control in [18] was 266% (active).
As for `CCCCCOc1ccc(CSC2=NCCN2)cc1[N+](=O)[O-]`, the inhibition is 59% (active) in assay [16] and 54.9% (active) in assay [19]. Further, the outcome in assay [17] and in assay [18] was inactive.
On to `COc1ccc(N/C(C)=C2/C(=O)C(=O)N(CCO)C2c2ccc(Br)cc2)cc1` (centres undefined), for which the activation in [1] is 289% (active); in [9] it was 31.5% (active); in assay [11], 57.5% (active). Besides, the result in [2], in [4], in assay [5], in [6], in assay [20] and in assay [8] was inactive. Moreover, the outcome in assay [10], in [12], in assay [14] and in assay [15] was inactive. The potentiation in assay [3] was 141% (active); in assay [13], 60.7% (active).
For the compound `CCCCNc1nc2ccccc2[nH]1`, the result in assay [8], in assay [9] and in assay [10] was inactive.
On to `CN(C)CCOC(=O)C(c1ccccc1)C1(O)CCCC1` (centres undefined), for which the compound was called inactive in assay [16] and in assay [17]. Also, the signal change vs control in [18] is -39.5% (active). Moreover, in [19], the inhibition is 90.5% (active).
On to `O=C1c2ccccc2C(=O)c2c1cccc2N1CCN(Cc2ccccc2)CC1`, for which the compound was called inactive in assay [16] and in assay [18]. In addition, in [17], the activity change, negative = inhibition was -17% (active). Besides, in assay [19], the inhibition was 59.7% (active).
With `CN(C)CCCOc1cccc(Cl)c1`, the activation is 71% (active) in [1], 55% (active) in [2], 51% (active) in assay [9] and 17.9% (active) in [11]. Moreover, the potentiation is 32% (active) in assay [3], 37% (active) in assay [4] and 28.7% (active) in assay [13]. For the same compound, the outcome in [5], in [6], in assay [20], in assay [8], in assay [10] and in [12] was inactive. Also, the outcome in assay [14] and in assay [15] was inactive.
As to `CCN(CC)CCn1c2ccc(Cl)cc2c2nc(C)sc21`, the inhibition is 57.5% (active) in assay [16] and 49.7% (active) in [19]. Moreover, the result in assay [17] and in [18] was inactive.
For `CC(C)CCNc1nc(N2CCCC2)c2c(c1C#N)CCN(C)C2`, the inhibition is 54% (active) in assay [16] and 71.5% (active) in assay [19]. The activity change, negative = inhibition in [17] is -16.9% (active). The result in assay [18] was inactive.
Regarding `CC(C)c1ccc(OCC(O)Cn2cnc3ccccc32)cc1` (centres undefined), the result in [16], in assay [17], in assay [18] and in assay [19] was inactive.
For the compound `COc1ccccc1OCCNCC(O)COc1cccc2[nH]c3ccccc3c12` (centres undefined), the inhibition in assay [16] is 28% (active); in assay [19] it was 61.1% (active). For the same compound, the result in assay [17] and in assay [18] was inactive.

As usually defined, the inhibition is the change of the read-out against control, counted positive when it falls.
